HT1080NT lethal – qHTS for induction of synthetic lethality in tumor cells producing 2HG: qHTS for the HT-1080-NT fibrosarcoma cell line. HT-1080-NT fibrosarcoma viability, CellTiter-Glo ATP luminescence, 48 h. Potency, µM (titrated, usually from 46.1 µM), for inactives: at the top dose activity, negative = less viability, hits mostly cytotoxic. 360,000 compounds, 1.6% hits;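 note: NT is the 2HG producing partner of a matched IDH1 knockdown line; 0% = DMSO-treated cells and -100% = media-only wells without cells; nearly all actives have a fitted effect of over 55% in size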
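HT-1080-NT fibrosarcoma cells (2HG-overproducing), 750 cells/well in RPMI with 5% FBS, dosed after 2 h and incubated 48 h at 37C. CellTiter-Glo luminescence normalized to DMSO and no-cell wells; concentration-response curves fitted and classed.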
HT1080 IDH1KD tx – qHTS for induction of synthetic lethality in tumor cells producing 2HG: qHTS for the HT-1080-IDH1KD cell line. HT-1080 IDH1 knockdown viability, ATP luminescence, 48 h. Potency, µM (titrated, usually from 46.1 µM), for inactives: at the top dose activity, negative = toxicity, usual class: cytotoxic. 360,000 compounds, 2% hits;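 note: 0% = DMSO wells and -100% = cell-free medium wells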
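Luminescent ATP read-out (CellTiter-Glo, 10 min at room temperature) after 48 h compound exposure at 37 °C gave viability of IDH1-knockdown HT-1080 cells. Activity was normalised to DMSO and cell-free wells, then fitted as concentration-response curves.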
HepG2 tox – qHTS for Inhibitors of TGF-b: Cytotox Counterscreen; Potency, µM (titrated, usually from 46.1 µM), for inactives: top-dose activity change, negative = cytotoxicity, usual class: cytotoxic; HepG2 CAGA-GFP viability, ATP luminescence, 18 h; AID 588856, 2011; 410,000 compounds, 0.76% hits
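CellTiter-Glo luminescence gave cytotoxicity after 18 hours at 37 degrees C. The cells were HepG2 CAGA-GFP in 1% FBS DMEM, stimulated with 500 pg/mL TGF-beta after compound addition. %Activity was normalised to no-cell wells (complete cell-killing) and DMSO (no toxicity), and curves were fitted and classified.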
TGFb inhibitor – qHTS for Inhibitors of TGF-b; 410,000 compounds, 1.2% hits; HepG2 CAGA-GFP TGF-b/SMAD3 reporter, GFP fluorescence, 18 h; TGF-beta stimulated, 500 pg/mL final; AID 588855, 2011; Potency, µM (series often up to 46.1 µM), for the others: at the highest dose activity, negative = inhibition, actives largely listed as inhibitors; note: % is set by controls: 0 for no effect and ±100 for the full control effect; nearly all actives have a fitted effect of over 65% in size
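Smad-responsive CAGA-GFP expression was quantified in HEPG2 cells exposed to compounds and 500 pg/mL final TGF-beta for 18 h at 37 degrees C; unstimulated wells defined full inhibition.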
TDP1 cell CPT – qHTS for Inhibitors of human tyrosyl-DNA phosphodiesterase 1 (TDP1): qHTS in cells in presence of CPT; chicken DT40 Tdp1-/-;hTDP1 cells + 20 nM CPT, ATP luminescence, 48 h; Potency, µM (series often up to 46.2 µM), inactives show top-dose activity change, negative = growth inhibition, actives largely listed as inhibitors; 420,000 compounds, 12% hits; note: % is set by controls: 0 for no effect and ±100 for the full control effect; nearly all actives have a fitted effect of over 55% in size
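Cell growth measured by CellTiter-Glo luminescence after a minimum 48 h, 37 C compound exposure with 20 nM CPT in Tdp1-knockout DT40 cells stably expressing hTDP1, seeded 400/well; qHTS titration format.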
DT40 TDP1 no CPT – qHTS for Inhibitors of human tyrosyl-DNA phosphodiesterase 1 (TDP1): qHTS in cells in absence of CPT | DT40 Tdp1-/- hTDP1 cells, no CPT, ATP luminescence, 48 h | Potency, µM (titrated, usually from 46.2 µM), inactives show top-dose activity change, negative = growth inhibition, actives largely listed as inhibitors | 420,000 compounds, 15% hits | AID 686978, 2013; note: % is set by controls: 0 for no effect and ±100 for the full control effect; nearly all actives have a fitted effect of over 55% in size
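DT40 Tdp1-/-;hTDP1 cells, no CPT (DMSO vehicle only), 400 cells/well; compounds pin-transferred; ≥48 hr, 37 °C; CellTiter-Glo 30 min RT dark, luminescence read.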
An asterisk follows results filed as active; ? = inconclusive; / = no result given. Sampled rows, rich in hits. Any-hit rate of the full collection: about 17%. Calls come from the whole dose curve; as a rule, active = well fitted curve in the direction sought with a large enough effect; inconclusive = small, poorly fitted or top-dose-only effect, or another doubt; inactive = no such curve, though single readings can be large; an effect the other way counts as inactive or inconclusive. Potency is the fitted concentration of half-maximal effect.

SMILES	HT1080NT lethal	HT1080 IDH1KD tx	HepG2 tox	TGFb inhibitor	TDP1 cell CPT	DT40 TDP1 no CPT
CCCC(=O)N1CCCC(c2cc(C(=O)NCc3ccccc3)no2)C1 (configuration not stated)	20.6%	?	6.7%	35.5%	-10.5%	-7.4%
O=C(CCc1ccccc1)NNC(=S)NCc1ccc(Cl)cc1	3.7%	7.7%	-12.2%	-1.5%	?	-15.3%
O=C(COc1ccc(/C=N/NC(=O)c2ccccc2O)cc1)Nc1ccccc1	3.6%	-1.7%	-14.1%	12.3%	-10.1%	-23.8%
COc1ccc(-c2nn(-c3ccccc3)cc2/C=C/C(=O)NCCCn2ccnc2)cc1OC	-14.6%	?	-16.9%	-2.1%	-30.0%	14.6µM*
FC(F)(F)c1nc2ccccc2c2nc3ccccc3n12	-13.8%	-12.7%	5.8%	3.6%	0.6%	-6.7%
COc1ccc(CCn2c(=N)c(C(=O)NC3CCCCC3)cc3c(=O)n4ccccc4nc32)cc1	-0.5%	6.0%	6.8%	27.5%	6.51µM*	4.11µM*
Cc1sc2ncn(CC(=O)Nc3cccc(C(F)(F)F)c3)c(=O)c2c1S(=O)(=O)N1CCN(C)CC1	/	/	-6.0%	-3.7%	?	-86.5%
CCOC(=O)c1nc(N2CCN(C(=O)OCC)CC2)c2c3c(sc2n1)CCCC3	-3.9%	10.3%	-72.0%	-2.9%	16.4µM*	25.9µM*
CCn1c(NCc2ccc(OC)cc2)nc2ccccc21	0.2%	-1.8%	-23.2%	-3.6%	-13.5%	?
C[C@H](CO)N1C[C@H](C)[C@@H](CN(C)S(=O)(=O)c2ccccc2)Oc2c(NC(=O)NC3CCCCC3)cccc2C1=O	-18.0%	-10.3%	-4.0%	-0.2%	18.4µM*	?
COc1ccc(-c2nc(-c3cccs3)c(-c3cccs3)[nH]2)cc1OC	-14.9%	?	-45.1%	-1.8%	?	16.4µM*
Cc1nnc(N/N=C\c2ccc(-c3cccc(C(=O)O)c3)o2)n1N	-29.4%	?	7.08µM*	10µM*	?	-5.7%
CCOc1ccc(C(=O)N(Cc2ccc(C(C)C)cc2)Cc2ccco2)cc1	/	/	-38.6%	?	?	20.6µM*
Cc1nn(CCCC(=O)NCCc2ccc(Cl)cc2)c(=O)c2c1sc1ccccc12	/	/	-2.0%	-6.5%	?	?
Cc1ccc(N2C(=O)CSC2c2cccnc2)c(Cl)c1 (configuration not stated)	?	?	-37.4%	-7.8%	18.4µM*	20.6µM*
Cc1ccc(C(=O)NCC(=O)NC23CC4CC(CC(C4)C2)C3)cc1	-5.5%	-1.8%	-9.0%	-8.1%	-3.2%	2.9%
O=C(Nc1cccc(Cl)c1)c1cc(S(=O)(=O)N2CCC3(CC2)OCCO3)ccc1F	/	/	-23.1%	0.0%	?	?
O=C(C[C@H]1CC[C@H]2[C@@H](COC[C@H](O)CN2Cc2ccccc2)O1)NCCCN1CCOCC1	14.5%	22.2%	/	/	13.1%	6.7%
Cc1ccc(NC(=O)c2cc(C)nc3c2c(C)nn3-c2cccc(Cl)c2C)c(C)c1	/	/	2.6%	-2.0%	?	?
CCOc1ccc(Nc2nc(C)c(NC(=O)c3ccc(C)cc3)c(Nc3ccc(OCC)cc3)n2)cc1	/	/	-16.0%	?	1.3µM*	2.59µM*
COc1ccc(C(C)=O)cc1CSc1nnc(Nc2ccccc2)s1	?	?	-27.4%	-8.1%	?	16.4µM*
Cc1cc2[nH]c3ccccc3c2c(C)n1	-29.8%	?	-7.7%	?	?	16.4µM*
Cc1cccc(OCC(=O)Nc2ccccc2N2CCCC2)c1C	-2.0%	-9.4%	-17.9%	-5.5%	?	?
CC(=O)N1CCC(C(=O)N2CCN(S(=O)(=O)c3ccc(F)cc3)CC2)CC1	-2.2%	-11.9%	10.2%	-15.0%	-0.1%	18.4µM*
Cc1ccccc1Nc1c(-c2ccc(Cl)s2)nc2c(C)cccn12	/	/	-10.4%	3.9%	?	?
SMILES	HT1080NT lethal	HT1080 IDH1KD tx	HepG2 tox	TGFb inhibitor	TDP1 cell CPT	DT40 TDP1 no CPT
Cc1cccc(N=C2NC(=O)/C(=C\c3cccs3)S2)c1	-9.7%	-11.7%	5.5%	8.2%	13µM*	9.2µM*
C=CCn1c(COc2cc(C)ccc2C(C)C)nnc1SCC(=O)c1c(N)n(C)c(=O)n(C)c1=O	22.2%	15.0%	0.8%	-1.8%	?	23.1µM*
CC(=O)Nc1ccc(/C(C)=N/NS(=O)(=O)c2ccccc2)cc1	10.4%	18.7%	-0.8%	1.3%	4.9%	14.0%
Cc1cc2c(cc1S(=O)(=O)C(C)CC(=O)NC1CCC(C)CC1)OCC(=O)N2 (configuration not stated)	/	/	-4.1%	-5.0%	5.1%	-0.5%
CCc1nnc(NC(=O)c2nc(S(C)(=O)=O)ncc2Cl)s1	/	/	16.8%	1.7%	5.8µM*	9.2µM*
Cc1ccc(Cl)cc1-c1cc(C(=O)NCc2ccccc2)[nH]n1	?	4.8%	1.5%	0.9%	-29.1%	-26.9%
C=CCOC(=O)c1[nH]c2c(c1C)C(=O)CC(c1ccco1)C2 (configuration not stated)	?	0.366µM*	-0.4%	?	0.0206µM*	0.0065µM*
